EWS-Fli block: EWS/Fli-driven NR0B1 reporter inhibitors, primary screen, A673 cells, NR0B1 luciferase, luminescence, MLPCN library; viability-normalised; inhibition, % at 12.6 µM; 350,000 tested, 0.67% active; AID 651661, 2012;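 active = mean inhibition of at least 50% after viability correction, with every replicate also passing that limit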;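 note: firefly luciferase signal divided by Alamar Blue viability fluorescence both relative to DMSO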
LGR2 inh: inhibitors of bursicon-induced LGR2 CRE-luciferase signal, primary screen, cell-based, HEK293, CRE-luciferase reporter, bursicon stimulation | bursicon-stimulated, 4 h | 380,000 tested, 0.35% active | inhibition, % at 9.99 µM;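 active = drop in luminescence signal, shown as inhibition above about 50% in the replicate tests, limit read from the data, passing the limit was not always enough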;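 note: agonist challenge used bursicon conditioned medium at about half maximal strength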
TWEAK-Fn14 inh: inhibitors of TWEAK-Fn14 signaling, primary screen, luciferase reporter cells, uHTS. TWEAK-stimulated Fn14 reporter cells, luciferase luminescence, 8 h. 360,000 tested, 2% active. inhibition, % at 10 µM; in the data active = inhibition above about 50%
EBV LMP1 NFkB: EBV LMP1-driven NF-kappaB luciferase reporter inhibitors, primary screen, cell-based, luminescence, single point. 350,000 tested, 0.69% active. AID 504558, 2011. inhibition, % at 12.5 µM. LMP1-induced NF-kappaB luciferase reporter cells; in the data active = inhibition above about 41%;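 note: 0% = neutral control wells and 100% = reference inhibitor control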
TROY signal inh: inhibitors of TROY-driven NF-kB signaling, primary screen, Q293 LMP1-TROYcd cells, NF-kB luciferase, uHTS; Q293 LMP1-TROYcd NF-kB luciferase reporter, 4 h; inhibition, % at 10 µM; AID 1347056, 2019; 360,000 tested, 0.98% active;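 active = compounds whose plate-normalised and pattern-corrected inhibition of the luciferase reporter signal at the single screening dose is 50% or more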
The depositor's hits bear a star; / = not tested or not shown. A selection: hits, their analogues and other compounds. The true share with any hit is near 2.6%.

SMILES	EWS-Fli block	LGR2 inh	TWEAK-Fn14 inh	EBV LMP1 NFkB	TROY signal inh
O=C(Nc1nnc(N2CCCCCC2)s1)c1cc(-c2ccc(Br)cc2)on1	-11	/	2	86*	3
Cc1cc2[nH]c3c(c[n+](C)c4ccccc34)c2cc1C	82*	100*	-149	-18	26
COC(=O)c1ccc(COc2ccccc2/C=C/C(=O)c2ccc(OCC(=O)O)cc2)cc1	25	19	6	69*	-7
Cc1ccc(S(=O)(=O)N[C@H](C(=O)OCC(=O)NC(=O)Nc2ccc3c(c2)OCCO3)C(C)C)cc1	/	-2	19	-1	10
O=C(CCCSc1nc2ccccc2[nH]1)N1CCN(c2ccc([N+](=O)[O-])cc2)CC1	/	/	50*	19	37
O=C(O)c1ccc(Nc2cc(Cl)c3nonc3c2[N+](=O)[O-])cc1	-3	5	7	3	16
O=C(Cc1ccccc1)Nc1ccc(NC(=O)c2ccco2)nc1	/	/	-13	-33	-91
CN(CC(=O)Nc1ccc(Br)cc1)Cc1ccccc1	-14	-48	-31	-6	-17
CCN1[C@@H]2Cn3c(ccc(-c4ccc(F)cc4)c3=O)[C@H]1[C@@H](C(=O)Nc1ccccc1)[C@@H]2CO	8	-1	/	/	/
O=C([C@H]1[C@H](CO)[C@H]2Cn3c(ccc(-c4cncnc4)c3=O)[C@H]2N1CC1CC1)N1CCCCC1	-11	-11	/	/	/
COc1cc(Nc2ncc3c(n2)CCN(C(=O)Nc2ccc(C(C)C)cc2)C3)cc(OC)c1OC	1	16	22	/	38
CCCn1c(/C=N/Nc2nc3ccccc3[nH]2)nc2ccccc21	-19	-10	-68	47*	-104
CC(=O)NC(c1cccs1)c1cc(F)c2cccnc2c1O (configuration not stated)	13	14	17	53*	2
CC(=O)c1c(C)oc2c1cc(O)c1ccccc12	-1	-9	-21	12	-22
O=C(/C=C/c1ccco1)Nc1scc(-c2ccccc2)c1C(=O)O	-87	17	67*	38	15
CN(C)CCNC(=O)c1cc2c(s1)-c1ccc(Cl)cc1SC2	35	2	105*	3	45
CC(C)(C)c1cc(C(=O)NN)n(Cc2ccc(F)cc2)n1	20	6	0	7	3
COc1cccc(/C=N/n2c(C3CCCCC3)n[nH]c2=S)c1	-5	1	52*	1	32
COc1ccc(S(=O)(=O)Nc2cc(C(C)C)c(O)cc2C)cc1	/	/	-2	1	-2
C#C[C@]1(O)CCC2C3CCC4=Cc5oncc5CC4(C)C3CCC21C (some centres not stated)	7	/	0	-5	51*
CCn1c(SCC(=O)N/N=C/c2ccc(C)o2)nnc1-c1ccc(C(C)(C)C)cc1	/	-2	27	-7	3
CN(C)C(=O)[C@H]1[C@H](CO)[C@H]2Cn3c(ccc(C4=CCCCC4)c3=O)[C@@H]1N2Cc1ccccc1F	-3	-25	/	/	/
Nc1ccc(S(=O)(=O)c2ccccc2)nc1	-17	-1	22	-2	-17
O=C(O)c1ccc(-c2noc(-c3ccccc3F)n2)cc1	-9	11	52*	-14	-7
COc1ccccc1N1CCN(CCCNC(=O)C2CCCN(c3ncnc4c3nc3n4CCCCC3)C2)CC1 (configuration not stated)	14	-18	-7	66*	-6
SMILES	EWS-Fli block	LGR2 inh	TWEAK-Fn14 inh	EBV LMP1 NFkB	TROY signal inh
O=C(/C=C/c1ccccc1)Nc1cc(NC(=O)/C=C/c2ccccc2)cc(C(=O)O)c1	25	30	2	8	-4
COc1ccc(NC(=O)N(C)C[C@@H]2Oc3c(NC(=O)c4cc(C)nn4C)cccc3C(=O)N([C@H](C)CO)C[C@H]2C)cc1	/	-3	/	/	/
COCC1=C([C@H](O)c2ccccc2)[C@H](CO)[C@@H]2C(=O)N(Cc3ccccc3)C(=O)[C@@H]2C1	-2	/	/	/	/
COc1ccc2oc(C(=O)N3CCc4ccccc43)c(C)c2c1	/	59*	73*	37	63*
C[C@H](CO)N1C[C@H](C)[C@H](CN(C)C)Oc2ccc(NC(=O)Cc3ccccc3)cc2C1=O	-7	-5	/	/	/
COc1ccccc1NC(=O)Nc1ccccc1N1CCOCC1	-19	2	61*	-12	12
O=C(CSc1ncnc2ccccc12)c1ccc2c(c1)OCCO2	-128	-104	-71	-12	54*
COc1ccc(CCC(=O)NC2CCCN(Cc3ccc(Cl)cc3)C2)cc1OC (configuration not stated)	13	0	2	5	-7
CCOC(=O)c1ccc(NC(=O)c2nc(SC)ncc2Cl)cc1	-6	1	-31	1	-9
COc1ccc(-c2cc(C(F)F)n3ncc(C(=O)N4CCc5ccccc54)c3n2)cc1	57*	-13	8	19	15
COCCOC(=O)c1cc(C(=O)c2cc(F)ccc2O)coc1=N	/	/	-4	-8	-11
C/C(=N\Nc1ccc(C(=O)O)cc1)c1ccc(Br)cc1	49	-24	66*	4	14
CCN(c1ccccc1)S(=O)(=O)c1cc(C(=O)Nc2ccc(F)c(F)c2)ccc1F	15	/	80*	14	63*
Cc1ccc2c(Cl)cc(Cl)c(O)c2n1	6	11	101*	40	36
COc1cc(C=NOC(=O)Nc2ccccc2)cc(OC)c1OC	-8	-58	-38	-12	-29
Cc1ccc(N2CCN(C(=O)C3CCCN(c4ncnc5c4nc4n5CCCCC4)C3)CC2)c(C)c1 (configuration not stated)	/	4	45	18	60*
CC(=O)c1cccc(OCCN2C(=O)NC(C)(C)C2=O)c1	/	/	44	-3	58*
COc1ccc(NC(=O)N[C@H]2CC[C@@H](CCNC(=O)Cc3ccncc3)O[C@H]2CO)cc1	0	-5	/	/	/
CC(=NNC(=S)Nc1cccc(C)c1)c1ccccn1	22	20	-123	76*	-31
C[C@@H]1CN([C@H](C)CO)C(=O)c2cc(NC(=O)Nc3ccc4c(c3)OCO4)ccc2O[C@@H](C)CCCCO[C@H]1CN(C)Cc1ccc(C(F)(F)F)cc1	66*	28	/	/	/
Cc1c(-c2cccc(Cl)c2)nc2ccccc2c1C(=O)OCC(=O)Nc1ccc2c(c1)OCO2	/	-15	52*	2	27
CO[C@H]1CN(C)C(=O)c2cc(NC(C)=O)ccc2OC[C@H](C)N(Cc2ccccn2)C[C@@H]1C	-2	7	/	/	/

High-throughput results deposited in PubChem BioAssay by several laboratories.
